# From PubChem BioAssay (NCI)
# Several values for one entry are separate records, joined by “and”; a condition that tells them apart may be missing. Identical values can stand only once. About 83,000 compounds went through this panel and 20% of them were active in at least one assay; those are over-represented in the sample as a whole.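 Single-concentration screen, 48 h exposure, 96-well plates. Endpoint: percent growth. Below 10 = active.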 Unmarked numbers belong to inactive results. Activity calls are given as the source filed them.
# Assays:
# Experiment in all cases: NCI-60 one-dose screen, 48 h (100 = growth as untreated, 0 = no growth, -100 = all killed)
# SNB-75 CNS = conditions: 10 µM unless noted
# SNB-19 CNS = system: SNB-19 CNS
# U251 CNS = system: U251 CNS
# PC-3 prostate = system: PC-3 prostate
# UACC-62 melanoma = system: UACC-62 melanoma
# LOX IMVI melanoma = system: LOX IMVI melanoma
# SK-MEL-28 melanoma = system: SK-MEL-28 melanoma
# EKVX NSCLC = system: EKVX NSCLC
# SN12C renal = system: SN12C renal
# SK-MEL-5 melanoma = system: SK-MEL-5 melanoma
compound,measurement,setting,value
CC[n+]1c(-c2ccccc2)c2cc(N)ccc2c2ccc(N)cc21,growth,SNB-75 CNS,-88.5% (active)
same,growth,SNB-19 CNS; 10 µM unless noted,-5.17% (active)
same,growth,U251 CNS; 10 µM unless noted,-2.55% (active)
same,growth,PC-3 prostate; 10 µM unless noted,20.9%
same,growth,UACC-62 melanoma; 10 µM,-81.3% (active)
same,growth,LOX IMVI melanoma; 10 µM unless noted,13.5%
same,growth,SK-MEL-28 melanoma; 10 µM,-42.9% (active)
same,growth,EKVX NSCLC; 10 µM unless noted,1.88% (active)
same,growth,SN12C renal; 10 µM unless noted,-16.5% (active)
Oc1cc[c]([Hg][Cl])cc1,growth,SNB-75 CNS,92.3%
same,growth,SNB-19 CNS; 10 µM unless noted,100%
same,growth,U251 CNS; 10 µM unless noted,85.9%
same,growth,PC-3 prostate; 10 µM unless noted,99.7%
same,growth,SK-MEL-5 melanoma; 10 µM unless noted,74.5%
same,growth,UACC-62 melanoma; 10 µM,92.1%
same,growth,LOX IMVI melanoma; 10 µM unless noted,71.3%
same,growth,SK-MEL-28 melanoma; 10 µM,74.5%
same,growth,SN12C renal; 10 µM unless noted,98.9%
C[C@H]1CCC/C=C/[C@@H]2C[C@H](O)C[C@H]2[C@H](O)/C=C/C(=O)O1,growth,SNB-75 CNS,-19.7% (active)
same,growth,SNB-19 CNS; 10 µM unless noted,38.3%
same,growth,U251 CNS; 10 µM unless noted,20.6%
same,growth,PC-3 prostate; 10 µM unless noted,-14.6% (active)
same,growth,SK-MEL-5 melanoma; 10 µM unless noted,-96.7% (active)
same,growth,UACC-62 melanoma; 10 µM,20.9%
same,growth,LOX IMVI melanoma; 10 µM unless noted,-69.4% (active)
same,growth,EKVX NSCLC; 10 µM unless noted,11.1%
same,growth,SN12C renal; 10 µM unless noted,19.8%
C[C@]12CC[C@H](O)CC1=CC[C@@H]1[C@@H]2CC[C@]2(C)C(=O)CC[C@@H]12,growth,SNB-75 CNS,71.6%
same,growth,SNB-19 CNS; 10 µM unless noted,95%
same,growth,U251 CNS; 10 µM unless noted,101%
same,growth,PC-3 prostate; 10 µM unless noted,79.2%
same,growth,SK-MEL-5 melanoma; 10 µM unless noted,92.9%
same,growth,UACC-62 melanoma; 10 µM,92.9%
same,growth,LOX IMVI melanoma; 10 µM unless noted,102%
same,growth,EKVX NSCLC; 10 µM unless noted,85.7%
same,growth,SN12C renal; 10 µM unless noted,106%
CCCCCCCCCCCC1CCCC(C)N1 (centres undefined),growth,SNB-75 CNS,82%
same,growth,SNB-19 CNS; 10 µM unless noted,93.2%
same,growth,U251 CNS; 10 µM unless noted,59.6%
same,growth,PC-3 prostate; 10 µM unless noted,44.4%
same,growth,SK-MEL-5 melanoma; 10 µM unless noted,97%
same,growth,UACC-62 melanoma; 10 µM,88.2%
same,growth,LOX IMVI melanoma; 10 µM unless noted,52.3%
same,growth,SK-MEL-28 melanoma; 10 µM,96.7%
same,growth,EKVX NSCLC; 10 µM unless noted,91.2%
same,growth,SN12C renal; 10 µM unless noted,75.3%
Cc1c(N)nc([C@H](CC(N)=O)NC[C@H](N)C(N)=O)nc1C(=O)N[C@H](C(=O)N[C@H](C)[C@@H](O)[C@H](C)C(=O)N[C@H](C(=O)NCCc1nc(-c2nc(C(=O)NCCC[S+](C)C)cs2)cs1)[C@@H](C)O)C(OC1OC(CO)C(O)C(O)C1OC1OC(CO)C(O)C(OC(N)=O)C1O)c1cnc[nH]1 (some centres undefined),growth,SNB-75 CNS,40.6% [2.5 µM]
same,growth,SNB-19 CNS; 10 µM unless noted,74.2% [2.5 µM]
same,growth,U251 CNS; 10 µM unless noted,58.4% [2.5 µM]
same,growth,PC-3 prostate; 10 µM unless noted,60.5% [2.5 µM]
same,growth,SK-MEL-5 melanoma; 10 µM unless noted,34.1% [2.5 µM]
same,growth,UACC-62 melanoma; 2.5 µM,43.8%
same,growth,UACC-62 melanoma; 25 µM,-42.5% (active) and -100% (active)
same,growth,LOX IMVI melanoma; 10 µM unless noted,14.3% [2.5 µM]
same,growth,EKVX NSCLC; 10 µM unless noted,103% [2.5 µM]
same,growth,SN12C renal; 10 µM unless noted,52.2% [2.5 µM]
CCC1(O)CC(OC2CC(N(C)C)C(OC3CC4OC5CC(=O)C(C)OC5OC4C(C)O3)C(C)O2)c2c(cc3c(c2O)C(=O)c2c(O)ccc(O)c2C3=O)C1C(=O)OC (centres undefined),growth,SNB-75 CNS,-98% (active)
same,growth,SNB-19 CNS; 10 µM unless noted,0.801% (active)
same,growth,U251 CNS; 10 µM unless noted,-18.4% (active)
same,growth,PC-3 prostate; 10 µM unless noted,-63.5% (active)
same,growth,SK-MEL-5 melanoma; 10 µM unless noted,-87.3% (active)
same,growth,UACC-62 melanoma; 10 µM,-72.5% (active)
same,growth,LOX IMVI melanoma; 10 µM unless noted,-22.7% (active)
same,growth,EKVX NSCLC; 10 µM unless noted,1.67% (active)
same,growth,SN12C renal; 10 µM unless noted,13.4%
CC1=C(CO)C2=C(C)C3(CC3)[C@@](C)(O)C(=O)C2=C1,growth,SNB-75 CNS,-83.8% (active)
same,growth,SNB-19 CNS; 10 µM unless noted,11.3%
same,growth,U251 CNS; 10 µM unless noted,2.57% (active)
same,growth,PC-3 prostate; 10 µM unless noted,-18.8% (active)
same,growth,SK-MEL-5 melanoma; 10 µM unless noted,-84.1% (active)
same,growth,UACC-62 melanoma; 10 µM,-81.5% (active)
same,growth,LOX IMVI melanoma; 10 µM unless noted,22.8%
same,growth,EKVX NSCLC; 10 µM unless noted,0.643% (active)
same,growth,SN12C renal; 10 µM unless noted,20.5%
CC[C@](O)(C(=O)O)c1cc2n(c(=O)c1CO)Cc1cc3ccccc3nc1-2,growth,SNB-75 CNS,-33.5% (active)
same,growth,SNB-19 CNS; 10 µM unless noted,1.96% (active)
same,growth,U251 CNS; 10 µM unless noted,1.58% (active)
same,growth,PC-3 prostate; 10 µM unless noted,-8.14% (active)
same,growth,SK-MEL-5 melanoma; 10 µM unless noted,-94.2% (active)
same,growth,UACC-62 melanoma; 10 µM,-68.6% (active)
same,growth,LOX IMVI melanoma; 10 µM unless noted,-40.9% (active)
same,growth,EKVX NSCLC; 10 µM unless noted,10.2%
same,growth,SN12C renal; 10 µM unless noted,17%
CN1CCN(c2ccc([N+](=O)[O-])c3no[n+]([O-])c23)CC1,growth,SNB-75 CNS,-78.2% (active)
same,growth,SNB-19 CNS; 10 µM unless noted,-30.5% (active)
same,growth,U251 CNS; 10 µM unless noted,-95.6% (active)
same,growth,PC-3 prostate; 10 µM unless noted,-65.9% (active)
same,growth,SK-MEL-5 melanoma; 10 µM unless noted,-46.6% (active)
same,growth,UACC-62 melanoma; 10 µM,-58.8% (active)
same,growth,LOX IMVI melanoma; 10 µM unless noted,-46.2% (active)
same,growth,SK-MEL-28 melanoma; 10 µM,17.3%
same,growth,EKVX NSCLC; 10 µM unless noted,-34.4% (active)
same,growth,SN12C renal; 10 µM unless noted,-63.9% (active)
Cc1cc(N=Nc2ccccc2C)ccc1N,growth,SNB-75 CNS,42.5%
same,growth,SNB-19 CNS; 10 µM unless noted,69.7%
same,growth,U251 CNS; 10 µM unless noted,74.9%
same,growth,SK-MEL-5 melanoma; 10 µM unless noted,79.3%
same,growth,UACC-62 melanoma; 10 µM,74%
same,growth,LOX IMVI melanoma; 10 µM unless noted,71.5%
same,growth,SK-MEL-28 melanoma; 10 µM,99.4%
same,growth,EKVX NSCLC; 10 µM unless noted,71.9%
same,growth,SN12C renal; 10 µM unless noted,28.9%
COC1=C(C)C(=O)C2=C(C1=O)C(CO)N1C(C#N)C3CC4C(C1C2N1CCOC41)N3C (centres undefined),growth,SNB-19 CNS; 10 µM unless noted,8.12% (active)
same,growth,U251 CNS; 10 µM unless noted,-9.96% (active)
same,growth,PC-3 prostate; 10 µM unless noted,-40.2% (active)
same,growth,SK-MEL-5 melanoma; 10 µM unless noted,-90.1% (active)
same,growth,UACC-62 melanoma; 10 µM,-81.2% (active)
same,growth,LOX IMVI melanoma; 10 µM unless noted,-21.2% (active)
same,growth,EKVX NSCLC; 10 µM unless noted,0.181% (active)
same,growth,SN12C renal; 10 µM unless noted,19.8%
Cc1ccc(C(=O)OC(C(=O)O)C(OC(=O)c2ccc(C)cc2)C(=O)O)cc1 (centres undefined) (tested in a mixture with another compound),growth,SNB-75 CNS,55%
same,growth,U251 CNS; 10 µM unless noted,54.3%
same,growth,PC-3 prostate; 10 µM unless noted,29.4%
same,growth,SK-MEL-5 melanoma; 10 µM unless noted,14.7%
same,growth,UACC-62 melanoma; 10 µM,45%
same,growth,LOX IMVI melanoma; 10 µM unless noted,56.2%
same,growth,SK-MEL-28 melanoma; 10 µM,57.7%
same,growth,EKVX NSCLC; 10 µM unless noted,32.7%
same,growth,SN12C renal; 10 µM unless noted,38.5%
CC1CCC2(NC1)OC1CC3C4CCC5CC(OC6OC(CO)C(OC7OC(CO)C(O)C(OC8OCC(O)C(O)C8O)C7OC7OC(CO)C(O)C(O)C7O)C(O)C6O)CCC5(C)C4CCC3(C)C1C2C (centres undefined),growth,UACC-62 melanoma; 100 µM,-77.3% (active) and -86.4% (active)
S=C(SSC(=S)N1CCCCC1)N1CCCCC1,growth,SNB-75 CNS,50.5% [100 µM]
same,growth,SNB-19 CNS; 10 µM,92.8%
same,growth,SNB-19 CNS; 100 µM,56.5%
same,growth,U251 CNS; 10 µM,88%
same,growth,U251 CNS; 100 µM,-43.7% (active)
same,growth,PC-3 prostate; 10 µM,83.6%
same,growth,PC-3 prostate; 100 µM,18%
same,growth,SK-MEL-5 melanoma; 10 µM,93.9%
same,growth,SK-MEL-5 melanoma; 100 µM,-18% (active)
same,growth,UACC-62 melanoma; 10 µM,96.7%
same,growth,UACC-62 melanoma; 100 µM,2.29% (active)
same,growth,LOX IMVI melanoma; 10 µM,87.1%
same,growth,LOX IMVI melanoma; 100 µM,-45.9% (active)
same,growth,SK-MEL-28 melanoma; 10 µM,105%
same,growth,SK-MEL-28 melanoma; 100 µM,-41.6% (active)
same,growth,EKVX NSCLC; 10 µM,104%
same,growth,EKVX NSCLC; 100 µM,-23.3% (active)
same,growth,SN12C renal; 10 µM,96.1%
same,growth,SN12C renal; 100 µM,-42.3% (active)
